In all, about 350,000 compounds went through this assay and about 31,000 (8.9%) were called active. Roughly 15% stayed inconclusive and do not appear here. The call rests on the fitted dose curve; in most records, active means well fitted inhibition curve with a large enough effect; inconclusive means small, poorly fitted or top-dose-only effect; inactive means no such curve, though single readings can be large or run the other way. Many of the other results were omitted from the sample, so actives are more common in it than they were.
These molecules were tested against Histone-lysine N-methyltransferase EHMT2 (Homo sapiens) (UniProt Q96KQ7) (assay: qHTS Assay for Inhibitors of Histone Lysine Methyltransferase G9a). Details: G9a H3K9 monomethylation, AlphaScreen, 2 h; series mostly up to 59 µM; activity, negative = inhibition: at the top concentration.
Excerpt: Methylated lysines, on the N-terminal tails of histone proteins serve as epigenetic markers to recruit factors that can then modify local chromatin structure to lead to functional consequences. G9a and other members of the SUV39 family of the SET domain-containing superfamily of histone lysine methyltransferases (HMT) have been identified to specifically methylate Lys9 of histone H3 (H3K9). G9a catalyzes the mono- and di-methylation of H3K9 in mammalian euchromatic regions, where the resulting H3K9me2 is indicative of transcriptional repression. […] The inhibition of G9a will result in transcriptional activation and work synergistically with DNA methyltransferase and histone deacetylase inhibitors, to kill cancer cells. This qHTS assay for identification of G9a inhibitors is a chemiluminescence based AlphaScreen (PerkinElmer). Methylation of biotinylated-histone peptide is measured through specific antibody-based detection, in conjunction with streptavidin-coated donor and anti-IgG antibody-coated acceptor beads. The method is particularly well suited for detection of inhibitors acting by the desired histone peptide competitive mechanism and is applicable to testing other HMTs. Although AlphaScreen has significant advantages with its utility in a variety of epigenetic target assays, the primary screening data provided in this deposition should be used with caution due to the prevalence of screening artifacts. An AlphaScreen counterscreen is highly recommended to be run against any putative actives to eliminate non specific artifacts. Alternatively, one can use other AlphaScreen assays in PubChem to filter out promiscuous hits. Quinn et al. A chemiluminescence-based method for identification of histone lysine methyltransferase inhibitors. Mol Biosyst 6(5): 782-8. 2010. PMID: 20567762 [2] Baell,Holloway. New substructure filters for removal of pan assay interference compounds (PAINS) from screening libraries and for their exclusion in bioassays. J Med Chem. 53(7):2719-40. 2010. PMID: 20131845 NIH Molecular Libraries Probe Production Network [MLPCN] NIH Chemical Genomics Center [NCGC] Structural Genomics Consortium (SGC) NIH Grant: 5U54 MH084681-02
To each well of a 1,536w plate, 2ul of HMT enzyme (final 20nM) were added, using a nanoliter dispenser. The G9a- and GLP-inhibitor BIX-01294 (CID: 25150857) are used as an intraplate control, with a 16-point titration in duplicate. A Kalypsys pin-tool transferred 23nl of library compound solution in DMSO to each well. Following a 15 min incubation of enzyme with compounds at room temperature, 1ul mixture of b-H3K9 peptide substrate (final 500nM) and SAM cofactor (final 20uM) were added. Reactions were allowed to proceed at room temperature for 2 hours. Methylated b-H3K9 peptide product was detected with 0.5 ug/mL rabbit polyclonal anti-monomethyl histone H3K9 antibody (Abcam Inc., Cambridge, MA) and 20 ug/mL each streptavidin-coated donor and anti-rabbit IgG acceptor AlphaScreen beads. Antibody and beads were added in a 1ul dispense, for a final volume of 4ul, and plates were incubated, protected from the light, for 10 min at room temperature. Microplates were then read on an EnVision multilabel plate reader using the 1,536 plate HTS AlphaScreen aperture (excitation time 80 ms, measurement time 240 ms).
Further: nearly all actives have a fitted effect of over 75% in size.
On the % scale 0 is the no-effect control and ±100 the full control effect; potency means the concentration at half of the fitted maximal effect.

Sequence of Histone-lysine N-methyltransferase EHMT2 (Homo sapiens) (Q96KQ7 913-1193 limits assumed): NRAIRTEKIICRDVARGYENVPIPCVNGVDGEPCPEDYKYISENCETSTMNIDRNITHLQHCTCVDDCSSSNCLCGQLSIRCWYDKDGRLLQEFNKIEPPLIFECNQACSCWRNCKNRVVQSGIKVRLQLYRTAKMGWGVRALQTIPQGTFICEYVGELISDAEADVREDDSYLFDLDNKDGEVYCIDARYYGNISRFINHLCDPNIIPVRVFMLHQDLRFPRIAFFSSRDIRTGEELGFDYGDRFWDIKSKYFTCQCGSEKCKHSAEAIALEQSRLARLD

Structure (SMILES)	activity, negative = inhibition	Potency
O=C(NC1(C(F)(F)F)N=C(c2ccccc2)N(C2CCCCC2)C1=O)c1ccccc1F (centres undefined)	-8.07% (inactive)	–
Cc1cc2c(c(=O)n1Cc1ccccc1)C1O[C@](CCCCN3C(=O)c4ccccc4C3=O)(Cc3ccccc31)O2	-0.249% [at 2.33 µM] (inactive)	–
CCOC(=O)C1CCCN(S(=O)(=O)c2cc(-c3cc(C)no3)ccc2OC)C1 (centres undefined)	-28.7% (inactive)	–
CC(C)c1cc(C(=O)O)on1	7.05% (inactive)	–
Cc1ccc(NC(=O)C(=O)NCC(c2cccnc2)N2CCOCC2)cc1 (centres undefined)	8.4% (inactive)	–
O=C1CCC(C(=O)N2CCN(c3ccccc3Cl)CC2)CN1CC1CCCCC1 (centres undefined)	0.955% (inactive)	–
COC(=O)[C@@H](NC(=O)Nc1cc(Cl)ccc1C)C(C)C	35.1% [at 102 µM] (inactive)	–
O=C1Nc2c(Br)cc(Br)cc2C1(O)N1CCOCC1 (centres undefined)	5.27% [at 12.7 µM] (inactive)	–
Cc1ccc(NC(=O)N2CCC(c3nc4c(nnn4Cc4c(F)cccc4Cl)c(=O)[nH]3)CC2)cc1	-23.2% [at 102 µM] (inactive)	–
C=C(C)C1CC=C(C)/C(=N/NC(=O)CCCNc2cccc(C)c2)C1 (centres undefined)	-9.82% [at 102 µM] (inactive)	–
Cc1ccc(NS(=O)(=O)c2ccc(C)c(NC(=O)COc3ccc4ccccc4c3)c2)c(C)c1	–	35.5 µM (active)
CCN1C(=O)[C@H]2[C@@H](c3ccc(SC4CCCCC4)c(OC)c3)N[C@@](Cc3ccccc3)(C(=O)OC)[C@H]2C1=O	20.9% [at 2.33 µM] (inactive)	–
COc1ccc(NC(=O)CSc2nccn2C2CCCC2)cc1OC	9.83% (inactive)	–
CC(C)(C)C1C/C(=C/c2ccco2)C(=O)/C(=C/c2ccco2)C1 (centres undefined)	–	39.8 µM (active)
CO[C@H]1[C@@H]2C=CO[C@@H](O[C@H]3O[C@@H](CO)[C@H](O)[C@@H](O)[C@@H]3O)[C@@H]2[C@@]2(CO)O[C@@H]12	-4.51% [at 2.33 µM] (inactive)	–
O=C(c1ccc2c(c1)N(Cc1ccccc1)C(=O)c1ccccc1S2(=O)=O)N1CCC(Cc2ccccc2)CC1	-0.698% (inactive)	–
CCOC(=O)[C@H]1[C@H]2COc3ccc(Cl)cc3[C@@H]2N2C(=O)c3cc(C)ccc3NC(=O)[C@@]12C	28% [at 2.33 µM] (inactive)	–
Cc1ccc(NN=C2C(=O)OC(C)(C)OC2=O)c(C)c1	-26.1% [at 102 µM] (inactive)	–
COc1ccc([N+](=O)[O-])cc1C1NN=C(c2cccc3ccccc23)S1 (centres undefined)	–	28.2 µM (active)
Cc1cccc(NC(=O)CN2CCCN(S(=O)(=O)c3ccc(Br)s3)CC2)c1	–	39.8 µM (active)

Structure (SMILES)	activity, negative = inhibition	Potency
Cn1c(=O)c2c(nc(Oc3ccc(C#N)cc3)n2Cc2ccc(Cl)cc2Cl)n(C)c1=O	26.9% (inactive)	–
O=C(COC(=O)Cc1ccccc1F)NCCc1ccccc1	-6.48% [at 2.33 µM] (inactive)	–
CCOC(=O)C1CCCN(C(=O)c2ccc3c(c2)sc2nc(-c4ccc(CC)cc4)cn23)C1 (centres undefined)	-3.51% (inactive)	–
COc1ccc2c(c1)N(C)/C(=C1/SC(=S)N(NC(C)=O)C1=O)S2	–	70.8 µM (active)
COc1ccccc1C(=O)Nc1ccc(OCC(=O)N2CCCCC2)cc1	11.7% [at 2.33 µM] (inactive)	–
CC(OC(=O)c1ccccc1NCCO)C(=O)Nc1ccnn1C(C)C (centres undefined)	-12.9% [at 12.7 µM] (inactive)	–
CCc1nnc(SCc2nc(-c3cccc(C)c3)oc2C)c2cc3sc(C)cc3n12	-2.67% (inactive)	–
Cc1cc(/C=C2/C(=N)N3C(=NC2=O)SN=C3S(C)(=O)=O)c(C)n1-c1ccccc1	–	35.5 µM (active)
COc1cc(NS(=O)(=O)c2ccc3c(c2)OCC(C(=O)N2CCCC2)O3)cc(OC)c1 (centres undefined)	9.66% (inactive)	–
COC(=O)C1CCN(C(=O)c2cc(=O)[nH]c3ccccc23)CC1	0.366% [at 102 µM] (inactive)	–
COc1ccc(OC)c(-n2cc3c(=O)n(C)c(=O)n(C)c3c2)c1	–	50.1 µM (active)
CCOc1ccc(S(=O)(=O)N2CCCCC2)cc1NC(=O)CN1CCCC1c1cccs1 (centres undefined)	19.5% [at 2.33 µM] (inactive)	–
CC(C)(C)C(=O)NCCCNc1ccc([N+](=O)[O-])cc1	-3.86% (inactive)	–
CCN(CC)S(=O)(=O)c1ccc(NC(=O)c2cnc(C)cn2)cc1	0.345% [at 0.501 µM] (inactive)	–
O=C(NNC(=O)c1cccnc1)Nc1ccccc1	-81.4% [at 2.33 µM] (inactive)	–
O=C(NCC(=O)N(CC1CCCO1)C(C(=O)NC1CCCCC1)c1ccccc1)c1ccco1 (centres undefined)	10.7% [at 102 µM] (inactive)	–
CCN(CC(=O)Nc1ccc(Cl)c(S(=O)(=O)N(C)C)c1)Cc1nc2ccccc2c(=O)[nH]1	–	39.8 µM (active)
N#Cc1ccc(OCC(=O)NC(=O)NC2CCS(=O)(=O)C2)cc1 (centres undefined)	-2.17% [at 12.7 µM] (inactive)	–
CC(=O)N1CCN(C(=O)c2cc(-c3ccc(C)o3)nc3ccccc23)CC1	-3.86% [at 0.501 µM] (inactive)	–
CCCN(C(=O)c1nc2nccc(C)n2n1)c1c(N)n(Cc2ccccc2)c(=O)[nH]c1=O	3.83% [at 12.7 µM] (inactive)	–

Structure (SMILES)	activity, negative = inhibition	Potency
O=C(NCCCN1CCOCC1)c1cc(-c2ccc(Cl)cc2)on1	16.3% (inactive)	–
Cc1ccccc1NC(=O)Cn1c(=O)n(Cc2ccco2)c(=O)c2ccc(C(=O)NC3CCCC3)cc21	–	inactive
N#CCCN(C(=O)COC(=O)C1CCN(c2ccc(C(F)(F)F)cn2)CC1)c1ccc(F)cc1	-45.2% [at 102 µM] (inactive)	–
CC1CC2C3CCC4=CC(=O)C=C[C@]4(C)[C@@]3(F)[C@@H](O)C[C@]2(C)[C@@]1(O)C(=O)CO (some centres undefined)	23.6% (inactive)	–
COc1ccc(NC(=O)c2sccc2SCC#N)cc1	–	7.94 µM (active)
N#Cc1nc(-c2cccc3ccccc23)oc1N	2.47% [at 2.33 µM] (inactive)	–
O=C(c1ccc2ccccc2n1)N1CCN(c2ccccc2Cl)CC1	–	44.7 µM (active)
Cc1nc(N)nc(SCc2ccc([N+](=O)[O-])cc2)c1N	-1.52% [at 12.7 µM] (inactive)	–
O=C(Nc1ccccc1)N1CCC(C(=O)N2CCN(Cc3ccccc3)CC2)CC1	9.4% [at 12.7 µM] (inactive)	–
O=C(Nc1ccc(F)cc1F)c1cnn(-c2ccc(F)cc2)c1-n1cccc1	-3.52% (inactive)	–
CCCC(=O)Nc1nnc(-c2ccccc2)o1	–	39.8 µM (active)
Cc1cc2n(n1)C(c1cc(C(C)(C)C)c(O)cc1O)Nc1ccccc1-2 (centres undefined)	-4.03% (inactive)	–
COc1cc(CNCCN(C)C)ccc1OCc1c(F)cccc1Cl	-50.1% [at 102 µM] (inactive)	–
CCOc1ccc(NC(=O)c2c(NC(=O)Cc3ccccc3)sc3c2CCC(C)C3)cc1 (centres undefined)	–	2 µM (active)
Cc1sc2ncn(CC(=O)N3CCN(c4ccc(F)cc4)CC3)c(=O)c2c1S(=O)(=O)N1CCN(c2ncccn2)CC1	-32.7% (inactive)	–
CC1CCCCC12NC(=O)N(CC(=O)OCC(=O)NCc1ccc(F)cc1)C2=O (centres undefined)	13.1% (inactive)	–
CCOC(=O)N1CCN(CCC(=O)Nc2cc(OC)ccc2OC)CC1	1.26% [at 102 µM] (inactive)	–
CCOc1ccc(OCc2ccc(C(=O)Nc3cccc(C)n3)o2)cc1	–	44.7 µM (active)
O=C(CSc1nc(Nc2ccccc2)nc(N2CCOCC2)n1)Nc1cc(Cl)ccc1O	–	50.1 µM (active)
